Screening data deposited in PubChem by National Center for Advancing Translational Sciences (NCATS).
This is a sample that favours compounds with a hit; in the whole collection about 8% have one here.
MARV entry inh = qHTS for inhibitors of binding or entry into cells for Marburg Virus; Marburg virus pseudotyped entry inhibition, cell reporter; Potency, µM (highest dose often 37.8 µM), for inactives: at the top dose activity change, negative = inhibition, usual class: inhibitors; 300,000 compounds, 1.8% hits; AID 540276, 2011; calls by dose curve; tested in HEK293 cells; also: potency is read from the fitted curve at half-maximal effect; % is scaled to controls: 0 for no effect and ±100 for the full control effect
FMDV antiviral = High Throughput Screening for Foot and Mouth Disease Virus Antivirals. FMDV antiviral cell-based qHTS. Potency, µM (top dose mostly 57.9 µM), without a hit: at the top dose activity change, negative = inhibition, actives largely listed as inhibitors. 410,000 compounds, 1.2% hits. AID 1159524, 2015; calls by dose curve; tested in HEK293T cells; also: read-out not given here; potency is read from the fitted curve at half-maximal effect; % is scaled to controls: 0 for no effect and ±100 for the full control effect; nearly all actives have a fitted effect of over 45% in size
HCV inhibitor = qHTS Assay for Inhibitors of Hepatitis C Virus (HCV) | 340,000 compounds, 3.4% hits | Potency, µM (doses to about 41.8 µM), inactives show at the top dose activity change, negative = inhibition, hits mostly inhibitors | Huh7.5.1 HCVcc-Cre infection, luciferase reporter, 44 h; active = well fitted inhibition curve with a large enough effect; inconclusive = small, poorly fitted or top-dose-only effect, or another doubt; inactive = no such curve, though single readings can be large or run the other way; also: potency is read from the fitted curve at half-maximal effect; % is scaled to controls: 0 for no effect and ±100 for the full control effect
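A cell-based infection assay in which seeded cells (1,000 per well) receive test compound after 4 h, are inoculated with HCVcc-Cre at approximately 0.5 moi, and are incubated 44 h before luminescence detection.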
LASV entry inh = qHTS for Inhibitors of binding or entry into cells for Lassa Virus; Lassa virus pseudotype entry inhibition, cell reporter; Potency, µM (titrated, usually from 37.9 µM), inactives show at the highest dose activity change, negative = inhibition, hits mostly inhibitors; 300,000 compounds, 1.2% hits; calls by dose curve; tested in HEK293 cells; also: potency is read from the fitted curve at half-maximal effect; % is scaled to controls: 0 for no effect and ±100 for the full control effect; nearly all actives have a fitted effect of over 50% in size
HCMV antiviral = qHTS Assay for inhibitors of the human cytomegalovirus (HCMV). 410,000 compounds, 4.5% hits. activity change, negative = inhibition, % at 57.5 µM. HFF cells, HCMV-luciferase reporter, 72 h; active compounds read low; in the data active = activity change below about -60%; inconclusive = no clear call, values can overlap the other calls; inactive = above about -39%; also: % is scaled to controls: 0 for no effect and ±100 for the full control effect
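Cell-based, HFFs, 1000 cells/well, 16 h 37C; cpds in DMSO + HCMV-luc, MOI 1 PFU/cell; 72 h 37C; OneGlo luminescence after 5 min RT; norm. to buffer vs Salinomycin 10uM.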
SARS PLpro yeast = qHTS of Yeast-based Assay for SARS-CoV PLP. S. cerevisiae expressing SARS-CoV PLpro, growth rescue. Potency, µM (series often up to 32.9 µM), inactives show at the highest dose activity, positive = growth rescue, most hits filed as activators. 330,000 compounds, 0.19% hits. AID 485353, 2010; calls by dose curve; also: potency is read from the fitted curve at half-maximal effect; 0% is about no effect; nearly all actives have a fitted effect of over 55% in size
* marks the source's active call; other numbers are inactive results; ? = inconclusive; . = no result shown; [ ] = remark or other dose.

SMILES	MARV entry inh	FMDV antiviral	HCV inhibitor	LASV entry inh	HCMV antiviral	SARS PLpro yeast
Cc1ccc(S(=O)(=O)Nc2cccc(S(=O)(=O)N3CCCC3)c2)cc1C	-1%	44%	-22%	-24%	-26	4%
COc1ccc(/C=C2/Sc3ccc(C(=O)NCCN4CCCCCC4)cc3NC2=O)cc1	.	-6%	?	.	-112*	2%
COc1ccc(OCc2nc3ccccc3n2C(C)C)cc1	?	-21%	-31%	-5%	-36	-1%
Cc1nc(-n2ncc(C#N)c2N)c2c3c(sc2n1)CCC3	-14%	-8%	?	-11%	-17	10%
Cc1ccc(S(=O)(=O)N(CCC(=O)NCc2ccccc2F)c2ccccc2)cc1	.	-3%	-10%	.	0	4%
CC(C)(C)c1ccc(C(=O)Nc2cc(-c3nc4ccccc4o3)ccc2Cl)cc1	.	-12%	.	4%[46.1 µM]	-3	.
COC(=O)Cc1c(C)c2ccc(OCC(=O)N3CCC(C)CC3)c(C)c2oc1=O	-26%	35µM*	?	-5%	-14	-5%
COc1ccc(N=c2scc(-c3ccc(OC)cc3)n2CCO)cc1	-29%	-2%	6.3µM*	?	-74*	0%
Cc1cc(C)nc(N/N=C/c2ccccc2)n1	17%	43%	-5%	6%	26	-4%
Cc1oc(-c2ccccc2F)nc1CSCC(=O)N1CCN(c2ccccc2)CC1	-27%[46.1 µM]	?	.	-13%[46.1 µM]	?	.
CCN(CC)CCNC(=O)c1ccc(NC(=O)c2cc(S(=O)(=O)N3CCCCC3)ccc2N2CCOCC2)cc1	?	1%	29%	5%	-14	.
C=CCC1C=CCC(CC=C)N1C(=O)c1ccccc1[N+](=O)[O-] (stereo not given)	?	-23%	18µM*	?	-24	-5%
O=C(O)C(c1ccccc1)N1C(=O)/C(=C/c2cccs2)SC1=S (stereo not given)	8%[46.1 µM]	-1%	6%	11%	?	-1%
COc1cc(NC(=O)CSc2nnc3ccccn23)cc(OC)c1	.	-8%	9%	.	41	-6%
CCOC(=O)C1CCN(CC(=O)Nc2c(C(=O)OC)[nH]c3ccc(Cl)cc23)CC1	10µM*	?	10µM*	?	60	0%
Cn1c(/C=C/N(Cc2ccccc2)c2ccccc2)c([N+](=O)[O-])c(=O)n(C)c1=O	.	2%	?	.	-5	0%
CCOC(=O)C(=N/O)/C(C)=N/NC(=O)C(=O)Nc1ccc(Cl)cc1	.	?	11µM*	.	-37	0%
COc1cc2c(cc1NC(=O)c1cccnc1)oc1ccccc12	-1%	40%	3.2µM*	?	44	-12%
COc1ccc(C2c3ccc(O)cc3Oc3ncn4nc(-c5cccnc5)nc4c32)cc1OC (stereo not given)	?	?	28µM*	?	42	1%
CCc1nc(Sc2nc(C)cc(C)n2)c2oc3ccccc3c2n1	?	-30%	?	-7%	-86*	-1%
CCc1ccc(-c2nn(CC(=O)Nc3ccccc3C)c3c2cnc2ccc(C)cc23)cc1	.	9%	.	23%[46.1 µM]	-3	.
Cc1ccc2cc(C#N)c(N3CCN(C(=O)c4cccs4)CC3)nc2c1	?	32µM*	?	?	25	-2%
O=C(OCc1nc2ccccc2s1)c1ccccc1O	20%[46.1 µM]	26%	?	4%	-24	-2%
Cc1ccc2sc(NNC(=O)c3cc(-c4cccs4)nc4ccccc34)nc2c1C	18%	.	-3%[8.37 µM]	-1%	13	16%
O=C(Nc1cccc(C(F)(F)F)c1)Nc1ccc2snnc2c1	?	-27%	.	?	-105*	.
SMILES	MARV entry inh	FMDV antiviral	HCV inhibitor	LASV entry inh	HCMV antiviral	SARS PLpro yeast
Nc1cc2c(cc1[N+](=O)[O-])-c1ccccc1C2=NO	?	10%	?	?	-68*	.
CCCc1cc(=O)[nH]c(SCC(=O)N2CCN(c3ccccc3OC)CC2)n1	13%[46.1 µM]	-8%	.	16%[46.1 µM]	-30	.
CCOc1ccc(-c2nc(CSCC(=O)N3CCN(c4cccc(OC)c4)CC3)c(C)o2)cc1	2%	20µM*	13µM*	.	-77*	-14%
CCN1CCN(CCCN(Cc2ccco2)C(=S)Nc2ccc(C)c(Cl)c2)CC1	?	-3%	8.9µM*	?	69	4%
Cc1ccsc1C(=O)N(Cc1cc2ccc(F)cc2nc1N1CCC(O)CC1)CC1CCCO1 (stereo not given)	.	0%	.	.	.	.
O=C(Nc1ccc2c(c1)OCO2)C1Cc2c(-c3ccc4c(c3)OCO4)ccnc2O1 (stereo not given)	.	-27%	.	.	-62*	.
COc1cc(-c2nnc(SCC(=O)NC(C)C)o2)cc(OC)c1OC	-27%[46.1 µM]	-22%	.	-13%[46.1 µM]	21	.
COc1ccc(C(=O)OC2CC3CC[C@H](C2)N3C(C)=O)cc1OC (stereo not given in full)	.	-13%	.	.	.	.
CCOC(=O)c1c(-n2c(C)cc(C=C3C(=O)NC(=S)NC3=O)c2C)sc2c1CCCC2	5%	10µM*	?	.	.	-15%
COc1ccccc1N1CCN(C(=O)c2cc(C(C)(C)C)oc2C)CC1	10µM*	-16%	-12%	-29%[46.1 µM]	?	-1%
O=C(CCSc1nc(-c2ccco2)cc(C(F)(F)F)n1)NCc1cccs1	8%	-9%	10µM*	-8%	-17	-9%
O=C(/C=C/c1c(F)cccc1Cl)NCc1ccc2c(c1)OCO2	5%[46.1 µM]	22%	-8%	-19%[46.1 µM]	62	1%
Cc1cc(OCC(=O)Nc2cccc(S(=O)(=O)N3CCCC3)c2)ccc1Cl	5µM*	0%	?	?	-13	1%
CCOC(=O)CNC(=O)O[C@H]1C(=O)c2ccc(OC)cc2O[C@@H]1c1ccc2c(c1)OCO2	17%[14.2 µM]	.	.	?	.	.
CCOC(=O)N1CCN(S(=O)(=O)c2ccc(OCC(=O)OC)cc2)CC1	-2%	.	16%	9%	-78*	-3%
CC(C)Oc1ccc(CNC(=O)c2ccc(CN3CC(=O)N4CCCCC4C3=O)cc2)cc1 (stereo not given)	.	-15%	.	-11%[46.1 µM]	13	.
CC(C)c1ccccc1NC(=O)COC(=O)c1cc([N+](=O)[O-])ccc1N1CCOCC1	?	?	?	-9%	-12	-11%
CCCc1nc([N+](=O)[O-])c(S(=O)(=O)c2ccccc2)n1CC(C)C	12µM*	?	?	?	-93*	?
Cc1csc(NC(=O)CSCc2c(C)noc2C)n1	-2%[46.1 µM]	7%	-16%	?	-27	5%
COc1cc(=O)n2c(c1C(=O)NCc1ccco1)CCN(Cc1c(F)cccc1F)CC2	.	-17%	.	.	.	.
O=C(O)CC(CNS(=O)(=O)c1ccccc1)c1ccccc1 (stereo not given)	-1%	-20%	?	.	-75*	6%
COc1ccc(CCNc2ccc(S(=O)(=O)N3CCCC3)cc2[N+](=O)[O-])cc1	-5%	?	?	?	-62*	15%
